According to the supplement of paper PMC10646978:
± gives the standard deviation.

Legend:
Settings in all cases: modulator concentration 10 µM
[1] = system: RAW-Dual (murine macrophage reporter line); test: NF-kB reporter (SEAP) activity fold change vs agonist alone; higher = enhanced NF-kB activity
Summary of the method: (§1)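 Compound reached 10 μM final in each well by pin transfer, onto RAW-Dual murine macrophage reporter cells seeded at 50 000 per well in 384-well plates. After 1 hour at 37 °C, the cells were stimulated overnight with a PRR agonist. SEAP in the supernatant was read with QUANTI-Blue at 620 nm absorbance for NF-κB, and Lucia luciferase was read with QUANTI-Luc luminescence for IRF. Each signal was turned into fold change against the mean agonist-only control on the same plate, and two replicate plates were averaged with propagated errors.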

[2] = system: RAW-Dual (murine macrophage reporter line); test: IRF reporter (Lucia luciferase) activity fold change vs agonist alone; higher = enhanced IRF activity
Summary of the method: as §1

[3] = system: RAW-Dual (murine macrophage reporter line); test: viability score (confluency relative to resting cells, overnight) (fraction); higher = more viable, active = viable (0.7 or more)
Summary of the method: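 In 384-well plates, RAW-Dual macrophages received compound at a final 10 μM overnight. Two confluency masks were then made with IncuCyte software from IncuCyte images of all imaged wells. The viability score is defined as confluency relative to resting cells. Passing the cutoff required both masks to lie above 70% of resting cells.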

[4] = agonist: CpG ODN 1826 0.5 ug/mL

SMILES	NF-kB reporter [1, 4]	NF-kB reporter ([1]; agonist: LPS 0.1 ug/mL)	NF-kB reporter ([1]; agonist: MPLA […])	IRF reporter ([2]; agonist: 3'3'-cGAMP 10 ug/mL)	IRF reporter ([2]; agonist: LPS 0.1 ug/mL)	IRF reporter ([2]; agonist: MPLA […])	viability score [3]
CC(C)(C)C1(O)CC(C(F)(F)F)=NN1C(=O)c1ccc([N+](=O)[O-])cc1 (stereo not given)	0.644 ± 0.056	0.79 ± 0.095	1.01 ± 0.035	1.38 ± 0.13	1.13 ± 0.14	1.66 ± 0.33	0.941 (active)
Nc1nc(=O)[nH]cc1F	0.84 ± 0.12	1.07 ± 0.085	1.08 ± 0.11	1.02 ± 0.049	1.23 ± 0.071	1.33 ± 0.11	1.01 (active)
O=S(=O)(Cc1cccc(F)c1)N1C2CCC1CC(Oc1cccnc1)C2 (stereo not given)	1.18 ± 0.07	1.1 ± 0.099	1.04 ± 0.054	0.986 ± 0.04	1.06 ± 0.052	1.04 ± 0.1	1 (active)
C[C@]1(O)C[C@@H](c2nc(-c3ccc4ccc(-c5ccccc5)nc4c3)c3c(N)nccn32)C1	0.797 ± 0.04	1.26 ± 0.1	0.899 ± 0.08	0.593 ± 0.055	0.971 ± 0.072	0.958 ± 0.17	1 (active)
Cn1nc2c(c1CNS(=O)(=O)CCC(F)(F)F)CCC2	0.93 ± 0.077	0.805 ± 0.064	1.17 ± 0.15	1.01 ± 0.049	1.32 ± 0.2	1.41 ± 0.49	0.981 (active)
Cc1ccc(N2C(=O)C(=Cc3cccc([N+](=O)[O-])c3)SC2=S)cc1	0.957 ± 0.088	0.944 ± 0.08	0.949 ± 0.11	0.623 ± 0.035	1.26 ± 0.19	1.38 ± 0.29	0.996 (active)
CCC1(c2cnc[nH]2)Cc2ccccc2C1	0.746 ± 0.13	1.09 ± 0.17	0.862 ± 0.055	0.764 ± 0.21	1.33 ± 0.14	0.787 ± 0.11	0.876 (active)
O=C(CS(=O)Cc1ccco1)NC/C=C\COc1cc(CN2CCCCC2)ccn1 (stereo not given)	0.989 ± 0.16	1.02 ± 0.14	0.928 ± 0.052	0.897 ± 0.043	1.24 ± 0.3	1 ± 0.24	0.997 (active)
CC1(C)CC(=O)C2=C(C1)OC(N)=C(C#N)C21CCCCC1	1.01 ± 0.18	0.866 ± 0.07	0.895 ± 0.14	0.867 ± 0.024	1.13 ± 0.15	1.18 ± 0.14	1 (active)
CCOC(=O)N[C@@H]1CC[C@@H]2[C@@H](C1)C[C@H]1C(=O)O[C@H](C)[C@H]1[C@H]2/C=C/c1ccc(-c2cccc(F)c2)cn1	0.376 ± 0.022	0.451 ± 0.1	0.323 ± 0.019	0.653 ± 0.082	0.783 ± 0.15	0.737 ± 0.16	0.299 (inactive)
CC(Oc1ccccc1)C(=O)NCc1cc(-c2ccncc2)n(C2CCCC2)n1 (stereo not given)	1.35 ± 0.1	1.24 ± 0.11	1.13 ± 0.12	1.02 ± 0.067	1.02 ± 0.064	1.12 ± 0.086	1 (active)
Cn1cnc2cc(NCc3nc4ccccc4n3C)ccc21	0.818 ± 0.065	1.03 ± 0.078	1.01 ± 0.039	0.955 ± 0.17	1.03 ± 0.15	1.03 ± 0.24	1 (active)
Cc1cc(C)n(CCCN2C(=O)c3cccc4cccc(c34)C2=O)n1	0.926 ± 0.084	1.04 ± 0.083	0.955 ± 0.11	0.993 ± 0.054	1.09 ± 0.075	1.14 ± 0.088	1.01 (active)
O=C(C1=C(O)C(=O)N(c2nccs2)C1c1ccccc1)c1cc2ccccc2o1 (stereo not given)	0.928 ± 0.054	1.57 ± 0.12	0.97 ± 0.062	0.664 ± 0.026	0.967 ± 0.19	0.885 ± 0.082	0.997 (active)
Brc1ccc(Cn2c(CN3CCCC3)nc3ccccc32)cc1	0.679 ± 0.17	1.05 ± 0.092	1.07 ± 0.08	0.775 ± 0.029	1.12 ± 0.18	1.16 ± 0.22	0.957 (active)
